# In the library only some 2.5% were active in any assay of this set; here they are far more common.
# Lassa entry inh: qHTS for Inhibitors of binding or entry into cells for Lassa Virus | Potency, µM (top dose mostly 37.9 µM), for inactives: top-dose activity change, negative = inhibition, hits mostly inhibitors | 300,000 compounds, 1.2% hits | Lassa virus pseudotype entry inhibition, cell reporter | AID 540256, 2011; calls by dose curve; tested in HEK293 cells; also: nearly all actives have a fitted effect of over 50% in size
# Marburg entry inh: qHTS for inhibitors of binding or entry into cells for Marburg Virus. Potency, µM (highest dose often 37.8 µM), inactives show at the top dose activity change, negative = inhibition, usual class: inhibitors. 300,000 compounds, 1.8% hits. AID 540276, 2011. Marburg virus pseudotyped entry inhibition, cell reporter; calls by dose curve; tested in HEK293 cells
# Vaccinia Venus: qHTS for Stage-Specific Inhibitors of Vaccinia Orthopoxvirus: Venus Reporter Primary qHTS; AID 720580, 2013; Potency, µM (highest dose often 36.5 µM), for inactives: at the highest dose activity change, negative = inhibition, actives largely listed as inhibitors; Vaccinia virus Venus reporter expression, fluorescence; 330,000 compounds, 0.46% hits; calls by dose curve; tested in A549 cells; also: nearly all actives have a fitted effect of over 30% in size
# VACV mCherry inh: qHTS for Stage-Specific Inhibitors of Vaccinia Orthopoxvirus: mCherry Reporter Primary qHTS; Potency, µM (series often up to 36.5 µM), without a hit: at the top dose activity change, negative = inhibition, most hits filed as inhibitors; AID 720579, 2013; 310,000 compounds, 0.63% hits; Vaccinia virus mCherry reporter infection, fluorescence; calls by dose curve; tested in A549 cells; also: nearly all actives have a fitted effect of over 35% in size
# An asterisk follows results filed as active; i = inactive; ? = inconclusive; . = no result shown; ! = not active in a repeat; [ ] = another dose, or the depositor's remark. % is scaled to controls: 0 for no effect and ±100 for the full control effect; potency is read from the fitted curve at half-maximal effect.
SMILES,Lassa entry inh,Marburg entry inh,Vaccinia Venus,VACV mCherry inh
CSc1nnc(C(C)(C)C)c(=O)n1N/C=C1\C(=O)CCC2=C1CCCC2,.,3%[46.1 µM],.,.
CCN(CC)S(=O)(=O)c1cc(C(=O)Nc2cccnc2)ccc1Cl,15%,4%,.,.
Cc1ccccc1-c1cc(C(=O)Nc2sc(C)c(C)c2C(N)=O)c2ccccc2n1,16µM*,?,-33%,.
Cc1ccc(N2CCN(c3ncccc3[N+](=O)[O-])CC2)c(C)c1,?,?,-12%,-20%
Cc1ccc(/C=N/NC(=O)c2ccccn2)s1,?,6.5µM*,-13%,i
CCCCOc1ccc(/C=C/C(=O)Nc2ccc([N+](=O)[O-])cc2C)cc1,0%,-7%,-5%,i
C[C@@H]1CC[C@H]2C(=O)N(Cc3cccc([N+](=O)[O-])c3)C[C@@H](O)CN2[C@@H]1c1cccc(Br)c1,-5%[14.3 µM],?,.,.
CCS(=O)(=O)Nc1cc(C(=O)N2CCCN(C=O)CC2)c2c(c1)nc(-c1ccccc1)n2C,.,.,-15%,i
Cc1cc(C(=O)CSc2nc3ccccc3[nH]2)c(C)n1CC1CCCO1 (stereo not given),7.9µM*,?,-18%,-28%
CC(=O)C1=NN(c2ccccc2)C(c2ccc3c(c2)OCO3)N1c1ccccc1 (stereo not given),-17%,1%,.,.
Cc1ccccc1OCCC(=O)N(Cc1ccccc1)c1c(N)n(Cc2ccccc2)c(=O)[nH]c1=O,11µM*,4%,-21%,-10%
COC(=O)CCS(=O)(=O)c1nc(-c2ccccc2)cc(C(F)(F)F)n1,23µM*,?,.,.
Cc1ccc(N(CC(=O)N2CCCCC2)S(=O)(=O)c2ccc(C)cc2)cc1,?,-23%[46.1 µM],-5%,-4%
CC1CC(C)CN(CC(=O)N2CCCc3c2c(=O)oc2ccc(OCc4ccccc4)cc32)C1 (stereo not given),?,10µM*,?,-24%
O=[N+]([O-])c1ccc(CSc2ncnc3c2ncn3C2OC(CO)C(O)C2O)cc1 (stereo not given),.,.,-14%,-19%
Cc1cc(Cl)n2c(nc3ccccc32)c1C#N,?,4.5µM*,-29%,?
COc1ccc(CN2CCC3(CC2)c2ccccc2[C@@H](NC(=O)c2ccccc2)[C@@H]3O)cc1O,.,.,-10%,i
COC[C@@H](OC(C)=O)[C@H]1OCc2ccccc2[C@H]1C=Cc1ccccc1,.,1%[14.2 µM],.,.
COc1cccc(/C=N/NC(=O)c2c(C)nc3ccc(Cl)cn23)c1O,?,1µM*,?,3.2µM*
Cc1cnc(-n2ncc(C(=O)NCC3COCCO3)c2C2CC2)nc1-c1cccs1 (stereo not given),.,.,-8%,-18%
O=C(CSCC(=O)N1CCOCC1)Nc1nc(-c2ccc3c(c2)OCO3)cs1,.,.,8.9µM*,?
CCn1c2c(c(=O)n3ncc(C(=O)N4CCN(c5ccc(C(C)=O)cc5)CC4)c13)CN(Cc1ccc(OC)cc1)CC2,10µM*,.,-17%,-24%
Cc1cccc(C(=O)Nc2sc3c(c2C(=O)O)CCCC3)c1,?,2µM*,?,?
Cc1ccc2nc(/C(C#N)=C/c3ccc(-c4cccc([N+](=O)[O-])c4)o3)[nH]c2c1,2%,5%,-16%,0%
COc1cc(CN(C)CCc2ccccc2)ccc1OCc1ccccc1,-28%,18µM*,.,.
SMILES,Lassa entry inh,Marburg entry inh,Vaccinia Venus,VACV mCherry inh
O=C(NCCc1nnc2n1CCN(Cc1ccc(F)c(F)c1)CC2)c1ccoc1,.,.,-7%,-9%
COc1ccc(CN2CCOc3c(O)cc(-c4cc(C)c5ccc(F)cc5n4)cc3C2)c(O)c1,.,.,-10%,-18%
CS(=O)(=O)CCNCc1ccc(-c2ccc3ncnc(Nc4ccc(OCc5cccc(F)c5)c(C(F)(F)F)c4)c3c2)o1,20µM*,.,.,.
CCN(CC)S(=O)(=O)c1ccc2c(c1)nc(CCC(=O)O)n2CC,10%,1%[14.2 µM],-1%,-1%
O=C1C(=O)N(CCN2CCOCC2)[C@@H](c2ccccn2)/C1=C(\O)c1ccccc1,.,23%,.,.
Cc1cccc(C)c1NC(=O)c1ccc(-c2ccc(Cl)cc2Cl)o1,?,10µM*,-8%,-23%
CCCCCCCCCn1c2c(c(=N)c3c1CCC3)CCCC2,4.1µM*,?,?,?
COc1cc(/C=C2/CCc3ccccc3C2=O)cc(OC)c1OC,?,11µM*,?,?
C=CC(=O)Nc1ccc(CN2C(=O)N(c3c(Cl)c(OC)cc(OC)c3Cl)Cc3cnc(NCCCCN(CC)CC)nc32)cc1,.,.,3.2µM*,?
O=C(NCCCN1CCOCC1)/C(=C/c1ccc(-c2cccc([N+](=O)[O-])c2)o1)NC(=O)c1ccccc1,.,.,-11%,-2%
Cc1cnc(C=NNC(N)=S)c2cccc(N)c12,8.9µM*,7.1µM*,-29%,?
COc1cc2c(c(OC)c1OC)-c1ccc(N(C)CC(OC)OC)c(=O)cc1[C@@H](NC(C)=O)CC2,?,1µM*,-26%,-30%
CC1=C(C)/C(=N\OS(=O)(=O)c2ccccc2)C=CC1=O,?,7.9µM*,?,?
CCOc1ccc(C(=O)N[C@H](C(=O)Nc2ccc(OC)c(S(=O)(=O)N3CCOCC3)c2)C(C)C)cc1,.,.,?,-14%
Cc1cc(C)cc(NS(=O)(=O)c2ccc3[nH]cc(C(=O)NCc4ccccc4Cl)c(=O)c3c2)c1,?,.,-23%,-16%
CN1CCN(c2ccnc(N(C)CCCCCCN)n2)CC1,.,.,-15%,-12%
Cc1ccc([N+](=O)[O-])c(OCCN2C(=O)NC(C)(C)C2=O)c1,2%,-6%,.,.
CC(C)(C)c1ccc(C(=O)Nc2ccc(NC(=O)c3ccc(Cl)c(Cl)c3)cc2)cc1,17%[46.1 µM],.,2%,-5%
COc1ccc(-c2csc(NC(=O)CSCc3c(C)noc3C)n2)cc1OC,11µM*,?,-16%,-3%
O=C(CSc1nc2ccccc2c(=O)n1CC1CCCO1)NCC1CCCO1 (stereo not given),-2%,4%,.,.
CCOc1ccc(C2=C(C=C(C#N)C#N)C(c3ccccc3)c3ccccc3O2)cc1 (stereo not given),-20%,-14%,-19%,-24%
O=C1C=C(O)C[C@H](c2cccs2)C1,.,21%,.,.
COc1ccc(C)cc1NC(=O)CNc1ccccc1CN(C)C1CCCCC1,-21%[46.1 µM],4.5µM*,-21%,-29%
NCCCC(=O)N1c2ccccc2Sc2ccc(Cl)cc21,0.71µM*,?,-19%,-25%
COc1cc(OC)c2c(-c3cccc(-c4ccc(CO)cc4)c3)cc(=O)oc2c1,.,.,10µM*,?
SMILES,Lassa entry inh,Marburg entry inh,Vaccinia Venus,VACV mCherry inh
CCN(CC)Cc1ccc(Nc2nccc(-c3cnn4ncccc34)n2)cc1,0.04µM*,.,.,.
CN(C)CC[C@H](c1ccc(Cl)cc1)c1ccccn1,.,5.6µM*!,.,.
Cc1nn(-c2ccccn2)c2c1-c1nc(N)sc1CC2,.,.,2%,20%
CCN(CC)C1CCN(C(=O)c2cnn(-c3nccc(-c4ccccc4OC)n3)c2-c2ccco2)C1 (stereo not given),.,.,-14%,i
Cc1ccc(C)c(NC(=O)CCC(=O)N/N=C/c2ccc[nH]2)c1,18µM*,?,.,.
O=C(Nc1ccc(NC(=O)c2ccco2)nc1)c1cccc(F)c1,10µM*,?,-9%,-10%

# Source: PubChem BioAssay (National Center for Advancing Translational Sciences (NCATS))
